Measured values taken from PubChem BioAssay (NCI).
Values joined by “and” are separate entries in the source; they are usually repeats but may differ in a detail not shown here. Equal entries are not always repeated. This is part of a sample that, as a whole, favours compounds with a hit. Of some 79,000 tested, about 15% had one in any assay. Unmarked numbers belong to inactive results. Rule as the data show it: active = growth inhibition above about 70%; inactive = the rest.

Assay: NCI Yeast Anticancer Drug Screen. Data for the mec2-1 strain (AID 157)
Settings: S. cerevisiae mec2-1 strain, at 50.0 µM, hits give high values
How it was run: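 Mutant yeast (mec2-1) grown with compound; growth inhibition relative to vehicle control reported.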

For `CCOC(=O)/C(=C/c1ccc[nH]1)P(=O)(OCC)OCC`, which growth inhibition is on record?
The growth inhibition was -26.1%.

Which growth inhibition does the source give for `O=C(O)C1C2Cc3ccccc3C21` (centres undefined) here?
Its growth inhibition is 10.4%.

Which growth inhibition does the source give for `N=C(N)c1nn[nH]n1` here?
The growth inhibition was -5.25%.

With `O=P(O)(O)C(O)c1ccccc1` (centres undefined) as the molecule, how does the growth inhibition read?
Its growth inhibition is -31.9%.

Which growth inhibition does the source give for `O=P1(C(Cl)Cl)OCCCO1` here?
The growth inhibition was 10.7%.

Which growth inhibition does the source give for `COc1cccc(N2C(=O)C3C(C2=O)C2(Cl)C(Cl)=C(Cl)C3(Cl)C2(Cl)Cl)c1` (centres undefined) here?
The growth inhibition was 45.2%.

Which growth inhibition does the source give for `COC(C)CCOC(=O)Cc1ccccc1` (centres undefined) here?
The growth inhibition was -5.25%.

For `N#CC(C#N)=Cc1ccc(Cl)cc1`, which growth inhibition is on record?
Its growth inhibition is -2.05% and -21.4%.

Which growth inhibition does the source give for `Cc1ccc(-n2cnc3c(N(CCCl)CCCl)ncnc32)cc1` here?
Its growth inhibition is 0.55%.

For `CCCC1CC=CCC12C(=O)NC(=O)NC2=O` (centres undefined), which growth inhibition is on record?
Its growth inhibition is 1.45%.

Which growth inhibition does the source give for `N#Cc1ccc(CCl)cc1` here?
The growth inhibition was 7.55%.

For `O=S(=O)(O)O/N=C(\Cc1ccccc1)SC1OC(CO)C(O)C(O)C1O` (centres undefined), which growth inhibition is on record?
The growth inhibition was -7.1%.

For `Cc1nc2ccc(Br)cc2c(=O)n1-c1ccc(N)cc1`, which growth inhibition is on record?
The growth inhibition was -2.4%.

Which growth inhibition does the source give for `Cc1cccc(C=NCCOCCOCCN=Cc2cccc(C)c2O)c1O.[Ni]` here?
The growth inhibition was 2.65%.

For `CCC1(CCNC(=O)CNC(C)=O)C(=O)NC(=O)NC1=O`, which growth inhibition is on record?
Its growth inhibition is -6.45%.

For `CN1CCOC(c2ccccc2)c2ccsc2CC1` (centres undefined), which growth inhibition is on record?
The growth inhibition was -5%.

Which growth inhibition does the source give for `O=NN1CCNCC1` here?
The growth inhibition was -16.1% and -24.3%.

For `CN1C(=O)NC(C)(c2cccc(N(CCCl)CCCl)c2)C1=O` (centres undefined), which growth inhibition is on record?
Its growth inhibition is 24.2%.

With `CC1(CCl)COP(=O)(NN)OC1` (centres undefined) as the molecule, how does the growth inhibition read?
Its growth inhibition is -3.15%.

Which growth inhibition does the source give for `CCOC(=O)/C=C1\Nc2ccccc2C(c2ccccc2)=NC1OC(C)=O` (centres undefined) here?
The growth inhibition was -20.6%.

Which growth inhibition does the source give for `O=C(N=[C-]c1ccc[oH+]1)c1cccnc1.O=C(N=[C-]c1ccc[oH+]1)c1cccnc1.[Ni+2]` here?
The growth inhibition was -34.5%.

Which growth inhibition does the source give for `O=c1oc2cc(O)ccc2c(O)c1C(c1ccccn1)c1c(O)c2ccc(O)cc2oc1=O` here?
Its growth inhibition is 9.15%.

Assay: NCI Yeast Anticancer Drug Screen. Data for the sgs1 mgt1 strain (AID 161);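 also: 0% = growth of cultures given vehicle only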
Settings: S. cerevisiae sgs1 mgt1 strain, at 50.0 µM, hits give high values
How it was run: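 Growth of a repair-deficient yeast mutant was monitored after compound treatment and expressed as inhibition relative to vehicle-treated cultures.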

For `Nc1ccccc1C(=O)Oc1ccccn1`, which growth inhibition is on record?
Its growth inhibition is -0.8%.

For `COc1ccc2c(c1O)-c1cc(O)cc3c1C(C2)NCC3` (centres undefined), which growth inhibition is on record?
The growth inhibition was -12.5%.

Which growth inhibition does the source give for `CN1CCCC(OC(=O)C(c2ccccc2)C2(O)CCCC2)C1` (centres undefined) here?
The growth inhibition was 27.1%.

With `NC(=O)c1ccc(NN=O)nc1` as the molecule, how does the growth inhibition read?
The growth inhibition was 1.1%.

With `CC(=O)[O-].[Ni].c1ccc(/C(=N\Nc2ccccn2)c2ccccn2)cc1` as the molecule, how does the growth inhibition read?
Its growth inhibition is 4.25%.

With `[N-]=[N+]=CC(=O)OCC(N)C(=O)O` (centres undefined) as the molecule, how does the growth inhibition read?
Its growth inhibition is -5.35%.

With `CCN1C2CCC1CC(=O)C2` as the molecule, how does the growth inhibition read?
The growth inhibition was -5.7%.

With `C[CH2][Sn]([CH2]C)([O]C(=O)c1ccc(F)cc1)[O]C(=O)c1ccc(F)cc1` as the molecule, how does the growth inhibition read?
Its growth inhibition is 38.5%.

For `CCCN=Cc1ccccc1O.CCCN=Cc1ccccc1O.[Ni]`, which growth inhibition is on record?
Its growth inhibition is 18.6%.

For `C#CCOC(C(=O)OC1CCN(C)CC1)(c1ccccc1)c1ccccc1`, which growth inhibition is on record?
Its growth inhibition is -6.45%.

For `CCOC(CNC(=O)c1ccc(S(=O)(=O)F)cc1)OCC`, which growth inhibition is on record?
The growth inhibition was 22.1%.

For `NS(=O)(=O)c1ccc([As]=O)cc1` (centres undefined), which growth inhibition is on record?
Its growth inhibition is -3.95%.

With `CSCCC(N)P(C)(=O)O` (centres undefined) as the molecule, how does the growth inhibition read?
Its growth inhibition is -15.7%.

With `NC1(O)C(=O)NC(=O)NC1=O` as the molecule, how does the growth inhibition read?
Its growth inhibition is -18.9%.

With `COc1cc(C2CNCc3cc(OC)c(O)cc32)ccc1O` (centres undefined) as the molecule, how does the growth inhibition read?
The growth inhibition was -11.1%.

With `O=[N+]([O-])c1cc(/C=N\NC(=S)NC2CN3CCC2CC3)ccc1Cl` (centres undefined) as the molecule, how does the growth inhibition read?
Its growth inhibition is 1.85%.

For `NC(=NC(c1ccccc1)c1ccccc1)N[N+](=O)[O-]`, which growth inhibition is on record?
The growth inhibition was -12.6%.

Which growth inhibition does the source give for `COc1ccc(NC(=O)C(=O)C(CC2C(=O)NC(=S)NC2=O)C(=O)c2ccc3ccccc3c2)c([N+](=O)[O-])c1` (centres undefined) here?
The growth inhibition was 13.1%.

For `CCOC(=O)/C(=C/c1ccc[nH]1)P(=O)(OCC)OCC`, which growth inhibition is on record?
The growth inhibition was -31.8%.

Which growth inhibition does the source give for `O=C(O)C1C2Cc3ccccc3C21` (centres undefined) here?
The growth inhibition was -8.35%.

With `N=C(N)c1nn[nH]n1` as the molecule, how does the growth inhibition read?
Its growth inhibition is -19.8%.

For `O=P(O)(O)C(O)c1ccccc1` (centres undefined), which growth inhibition is on record?
The growth inhibition was -15.4%.

Which growth inhibition does the source give for `O=P1(C(Cl)Cl)OCCCO1` here?
The growth inhibition was -2.65%.

With `COc1cccc(N2C(=O)C3C(C2=O)C2(Cl)C(Cl)=C(Cl)C3(Cl)C2(Cl)Cl)c1` (centres undefined) as the molecule, how does the growth inhibition read?
Its growth inhibition is 53.5%.

For `COC(C)CCOC(=O)Cc1ccccc1` (centres undefined), which growth inhibition is on record?
The growth inhibition was -0.15%.

Which growth inhibition does the source give for `N#CC(C#N)=Cc1ccc(Cl)cc1` here?
Its growth inhibition is 8.5% and 19.9%.

Which growth inhibition does the source give for `Cc1ccc(-n2cnc3c(N(CCCl)CCCl)ncnc32)cc1` here?
The growth inhibition was -1.45%.
